We go through five compounds from PubChem BioAssay.

A word on the inhibition: it is the change of the read-out against control, counted positive when it falls.

The nature of assay [1]: yeast TOR pathway RPL19A-GFP modulators, primary screen, cell-based, S. cerevisiae, multiplex flow cytometry (AID 1862; in the data active = percent of DMSO control GFP below about 86%;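 also: lower values mimic rapamycin by blocking the RPL19A rise seen in DMSO cells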). The conditions noted are these: S. cerevisiae RPL19A-GFP strain, flow cytometry fluorescence, 3 h; at 10 µM; stronger effect = lower value.
Assay [2] is described as follows: modulators of MEP2-GFP levels in yeast, primary screen, S. cerevisiae, multiplex flow cytometry (AID 1867;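 active = GFP response, as percent of the DMSO control, above the screen-wide mean plus 3 SD, about 139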;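 also: median GFP channel fluorescence of barcode-gated MEP2-GFP cells measured by flow cytometry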). The conditions noted are these: S. cerevisiae MEP2-GFP strain, 3 h, at 10 µM, stronger effect = higher value, 100% means same as DMSO wells.
A short description of assay [3]: modulators of CIT2-GFP expression in yeast, primary screen, S. cerevisiae, GFP fusion, multiplex flow cytometry (AID 1870;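 active = percent response above a set limit, the screen-wide mean plus 3 SD, cut at about 130% in these data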;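 also: barcoded CIT2-GFP strain pooled with four other GFP strains with rapamycin as positive control; median GFP fluorescence per well over plate mean of DMSO wells so 100% = DMSO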). The conditions noted are these: 3 h, at 10 µM, stronger effect = higher value. In general terms: A flow cytometer gives signals particle by particle.
Assay [4] can be described thus: modulators of LAP4-GFP expression in yeast, primary screen, S. cerevisiae, multiplex flow cytometry (AID 1873;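 active = GFP signal, as percent of the solvent control, above the screen mean plus 3 SD, about 149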). The note with it: 3 h, at 10 µM, stronger effect = higher value.
Assay [5] can be described thus: modulators of AGP1-GFP expression in yeast TOR pathway, primary screen, cell-based, multiplex flow cytometry, S. cerevisiae (AID 1887;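 active = GFP signal above the screen-wide mean plus 3 SD, that is over about 124.5% of the solvent control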;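 also: AGP1-GFP fusion strain of S. cerevisiae within a five-strain barcoded multiplex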). The note with it: 3 h, at 10 µM, stronger effect = higher value.
Assay [6] in a line: inhibitors of CD8+ T cell-vesicle binding, pilot screen, LFA-1/ICAM-1 modulator project, MLPCN validation set, flow cytometry (AID 2523;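 active = response below a set limit, under 55% cells CD8-positive and vesicle-bound, and CD8 cells' 90th-percentile brightness under 279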;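 as to vesicle binding response: mean PE anti-B7-1 fluorescence of CD8+ cells relative to row control; 100% = QL9-loaded vesicles with DMSO vehicle in the same plate row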). The conditions noted are these: 2C mouse CD8+ T cells, at 7 µM, stronger effect = lower value; double positive events: measured here: CD8+/vesicle+ event percentage.
Assay [7] addresses Integrin beta-1 (Homo sapiens) + Integrin alpha-4 (Homo sapiens) (UniProt P13612+P05556). The experiment in a line: inhibition of HUTS-21 binding to VLA-4, pilot screen, VLA-4 allosteric modulator project, U937 cells, HUTS-21 mAb, flow cytometry, validation set (AID 2674;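 active = inhibition above 50%, about 3 SD of the validation set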;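 also: antibody binding induced by the VLA-4 ligand LDV present at three times its Kd; 0% = LDV ligand with antibody and no compound and 100% = antibody without LDV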). The conditions noted are these: HUTS-21 LIBS mAb binding, at 6.7 µM, stronger effect = higher value, binding induced by LDV ligand.

Assay [8] is described as follows: superoxide lowering in aged yeast cells, pilot screen, validation compound set (AID 2706;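 active = superoxide response below 65% of plate, a cut near 3 SD across the whole screen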;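 also: yeast exposed to compound for one week at 30 degrees C before staining; 100% = mean of all compound wells on the same plate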). The note with it: S. cerevisiae aging, superoxide DHE fluorescence; at 10 µM; stronger effect = lower value.
The target in assay [9] is Beta-adrenergic receptor kinase 1 (Homo sapiens) (UniProt P25098). The assay is described as follows: GRK2 binders displacing RNA aptamer, biochemical, validation, human GRK2, bead flow cytometry (AID 488806;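 active = aptamer binding inhibition above 30%, about 3 SD of noise from non-fluorescent compounds; inactive = inhibition at or below 30%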). The note with it: bead-bound GRK2, FAM-aptamer displacement, at 10 µM, stronger effect = higher value.
Assay [10] has as its target Beta-2 adrenergic receptor (Homo sapiens) (UniProt P07550). The experiment in a line: beta2AR agonists driving receptor internalization, pilot screen, cell-based, FAP fluorogen, flow cytometry, validation set (AID 504459).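 Also: agonist-driven loss of surface beta2AR via internalization measured by FAP dye flow cytometry.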 The conditions noted are these: Am2.2-beta2AR cells, FAP surface receptor flow cytometry; at 10 µM; stronger effect = higher value.
The target in assay [11] is AP-2 complex subunit beta (Homo sapiens) (UniProt P63010). The experiment in a line: inhibitors of arrestin peptide binding to AP2, pilot screen, biochemical, validation set, GST-AP2 beads, flow cytometry (AID 504541;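 active = inhibition above 54%, about 3 SD of non-fluorescent compounds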;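 also: AP2 carries R879A mutation and is captured from E. coli lysate; bead-bound FITC arrestin peptide fluorescence measuring arrestin peptide binding to AP2; 0% = DMSO wells and 100% = excess unlabeled arrestin peptide control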). The note with it: FITC arrestin peptide, at 10 µM, stronger effect = higher value, AP2 beta2 appendage fragment, R879A mutant.
Assay [12] is described as follows: yeast V-ATPase proton transport modulators, S. cerevisiae, pHLuorin, HTS validation (AID 504600; in the data active = response above about 15%;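 also: plate controls were DMSO for no effect and reference compound for full effect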). The note with it: S. cerevisiae pHLuorin cytosolic pH, at 10 µM, stronger effect = higher value.
The subject of assay [13] is anti-desmoglein-3 scFv antibody binding to human DSG3. The assay is described as follows: inhibitors of anti-DSG3 scFv binding to DSG3, pilot screen, biochemical, validation compound set, bead-based, flow cytometry (AID 588368;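 active = binding below the plate cutoff, the plate median minus 3 SD, with a reading above zero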;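 also: signal is the median channel fluorescence of bead-bound GFP antibody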). The note with it: Protein G beads, DSG3-Fc, scFv-GFP binding, at 10 µM, stronger effect = lower value.
The nature of assay [14]: inhibitors of fungal efflux pumps CDR1, CDR2, MDR1, pilot screen, validation compound set, multiplex, phenotypic (AID 588506;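 active = efflux inhibition above 0.42, the validation set average plus 4 SD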;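 also: Nile Red retained in cells so higher fluorescence means more efflux inhibition; 0 = negative control wells and 1 = enniatin B 25 µM full block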). The conditions noted are these: S. cerevisiae pump-expressing triplex, Nile Red efflux flow cytometry; at 10 µM; stronger effect = higher value; the pumps come from Candida albicans.
Assay [15] addresses ATP-binding cassette sub-family B member 6 (Homo sapiens) (UniProt Q9NP58). The assay is described as follows: ABCB6 transporter inhibitors, pilot screen, K562-ABCB6 cells, flow cytometry, validation set (AID 588550;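 active = inhibition above the screen-wide mean plus 3 SD, about 51%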;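 also: 0% = DMSO wells and 100% = benzethonium chloride 70 µM positive control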). The conditions noted are these: K562-ABCB6 porphyrin accumulation, 1 h, at 10 µM, stronger effect = higher value.
The nature of assay [16]: promoters of myeloid differentiation in arrested cells, primary screen, cell-based, GFP/MAC1 double positive, flow cytometry, validation set (AID 588685;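 active = differentiation response of at least 50%, scaled between solvent and reference control, from cells with both markers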;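 also: compound exposure lasts four days before antibody staining and flow analysis; 0% = DMSO wells and 100% = 5 µM fulvestrant positive control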). The conditions noted are these: ER-HoxA9 marrow cells, stronger effect = higher value, normalized: vehicle 0, fulvestrant 100.

Results filed as inconclusive are left out. The source made the active and inactive calls.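 The calls were made as follows, unless noted: active = percent response above 42, roughly 3 SD of non-fluorescent test compounds; inactive = the rest.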

Chain of AP-2 complex subunit beta (Homo sapiens) (P63010 whole entry, looked up, the tested form may be a part, one chain of several): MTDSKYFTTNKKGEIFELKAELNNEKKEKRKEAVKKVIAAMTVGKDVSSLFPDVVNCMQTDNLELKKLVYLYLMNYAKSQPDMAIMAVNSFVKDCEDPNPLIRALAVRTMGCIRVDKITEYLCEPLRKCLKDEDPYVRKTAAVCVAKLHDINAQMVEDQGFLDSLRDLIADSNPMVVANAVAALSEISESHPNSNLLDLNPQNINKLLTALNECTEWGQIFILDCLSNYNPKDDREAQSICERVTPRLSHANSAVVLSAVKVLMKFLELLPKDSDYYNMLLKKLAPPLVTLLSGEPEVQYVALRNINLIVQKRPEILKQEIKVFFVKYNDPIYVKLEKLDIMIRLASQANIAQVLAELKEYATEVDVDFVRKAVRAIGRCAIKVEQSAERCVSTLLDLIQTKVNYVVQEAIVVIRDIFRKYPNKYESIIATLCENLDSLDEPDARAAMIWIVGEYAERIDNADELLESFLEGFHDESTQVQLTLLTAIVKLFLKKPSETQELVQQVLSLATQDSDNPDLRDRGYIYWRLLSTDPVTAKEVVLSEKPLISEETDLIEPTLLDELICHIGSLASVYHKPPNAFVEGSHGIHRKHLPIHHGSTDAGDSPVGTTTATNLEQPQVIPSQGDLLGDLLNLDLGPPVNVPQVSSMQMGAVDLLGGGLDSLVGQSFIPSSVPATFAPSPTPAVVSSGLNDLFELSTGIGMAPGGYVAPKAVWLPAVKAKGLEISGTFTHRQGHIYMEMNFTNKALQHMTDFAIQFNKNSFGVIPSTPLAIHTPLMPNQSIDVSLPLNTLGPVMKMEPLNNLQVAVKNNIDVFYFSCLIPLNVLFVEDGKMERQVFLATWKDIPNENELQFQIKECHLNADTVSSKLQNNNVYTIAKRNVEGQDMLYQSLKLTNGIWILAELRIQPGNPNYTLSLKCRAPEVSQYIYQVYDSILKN
Chain of Beta-2 adrenergic receptor (Homo sapiens) (P07550 whole entry, looked up): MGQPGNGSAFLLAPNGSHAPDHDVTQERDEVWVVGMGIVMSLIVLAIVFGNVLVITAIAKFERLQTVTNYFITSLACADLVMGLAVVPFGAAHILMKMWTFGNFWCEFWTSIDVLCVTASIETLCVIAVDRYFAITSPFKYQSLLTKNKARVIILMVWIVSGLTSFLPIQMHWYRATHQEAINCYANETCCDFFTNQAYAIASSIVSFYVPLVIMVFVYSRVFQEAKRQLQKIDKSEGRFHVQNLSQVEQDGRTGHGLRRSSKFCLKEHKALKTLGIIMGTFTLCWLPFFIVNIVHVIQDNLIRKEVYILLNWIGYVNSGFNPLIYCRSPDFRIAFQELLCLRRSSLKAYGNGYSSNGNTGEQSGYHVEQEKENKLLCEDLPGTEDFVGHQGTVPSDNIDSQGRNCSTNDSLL
Chain of ATP-binding cassette sub-family B member 6 (Homo sapiens) (Q9NP58 whole entry, looked up): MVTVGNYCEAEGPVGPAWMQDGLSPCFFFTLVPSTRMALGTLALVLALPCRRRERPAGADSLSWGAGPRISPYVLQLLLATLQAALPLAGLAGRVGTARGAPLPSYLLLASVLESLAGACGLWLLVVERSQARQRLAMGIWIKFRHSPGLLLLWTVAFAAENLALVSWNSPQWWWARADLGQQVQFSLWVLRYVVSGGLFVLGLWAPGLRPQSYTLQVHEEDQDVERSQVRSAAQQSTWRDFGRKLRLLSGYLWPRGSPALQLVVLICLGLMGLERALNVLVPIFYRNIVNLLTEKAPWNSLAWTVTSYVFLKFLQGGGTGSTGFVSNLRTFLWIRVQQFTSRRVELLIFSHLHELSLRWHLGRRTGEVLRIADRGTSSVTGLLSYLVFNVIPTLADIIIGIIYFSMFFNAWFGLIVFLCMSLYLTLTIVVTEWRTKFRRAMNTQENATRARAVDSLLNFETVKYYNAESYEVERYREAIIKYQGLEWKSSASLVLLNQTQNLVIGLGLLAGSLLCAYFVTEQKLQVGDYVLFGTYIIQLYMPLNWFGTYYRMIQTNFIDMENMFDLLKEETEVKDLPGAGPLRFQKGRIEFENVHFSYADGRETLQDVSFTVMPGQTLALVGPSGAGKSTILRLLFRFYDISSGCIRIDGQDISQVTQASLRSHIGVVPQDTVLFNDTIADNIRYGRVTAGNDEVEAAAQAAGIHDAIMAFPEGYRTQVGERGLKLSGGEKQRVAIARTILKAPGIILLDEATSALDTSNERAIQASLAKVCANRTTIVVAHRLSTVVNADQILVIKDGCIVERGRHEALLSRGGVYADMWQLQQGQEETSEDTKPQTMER
Chain of Integrin beta-1 (Homo sapiens) + Integrin alpha-4 (Homo sapiens) (P05556 whole entry, looked up): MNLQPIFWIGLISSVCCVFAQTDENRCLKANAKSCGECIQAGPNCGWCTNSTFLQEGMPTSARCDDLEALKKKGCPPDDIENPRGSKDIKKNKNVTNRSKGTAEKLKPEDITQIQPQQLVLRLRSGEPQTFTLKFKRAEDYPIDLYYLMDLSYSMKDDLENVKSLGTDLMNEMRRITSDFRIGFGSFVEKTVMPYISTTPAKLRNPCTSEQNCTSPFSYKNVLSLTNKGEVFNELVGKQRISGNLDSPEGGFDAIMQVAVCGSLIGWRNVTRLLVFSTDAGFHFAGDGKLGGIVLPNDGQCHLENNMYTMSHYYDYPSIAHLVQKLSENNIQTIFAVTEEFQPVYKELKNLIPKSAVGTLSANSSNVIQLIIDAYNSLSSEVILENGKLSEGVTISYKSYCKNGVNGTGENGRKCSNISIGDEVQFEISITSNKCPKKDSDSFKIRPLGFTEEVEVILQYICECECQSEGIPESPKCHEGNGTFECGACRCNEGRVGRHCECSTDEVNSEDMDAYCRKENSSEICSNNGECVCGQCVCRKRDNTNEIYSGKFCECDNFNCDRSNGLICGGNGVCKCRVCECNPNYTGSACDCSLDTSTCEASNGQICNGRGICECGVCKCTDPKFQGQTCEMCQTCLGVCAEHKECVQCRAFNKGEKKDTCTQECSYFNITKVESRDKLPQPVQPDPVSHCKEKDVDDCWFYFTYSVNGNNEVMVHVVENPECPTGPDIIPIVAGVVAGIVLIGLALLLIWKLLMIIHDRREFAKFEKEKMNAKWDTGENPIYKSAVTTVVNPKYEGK
Chain of Integrin beta-1 (Homo sapiens) + Integrin alpha-4 (Homo sapiens) (P13612 whole entry, looked up): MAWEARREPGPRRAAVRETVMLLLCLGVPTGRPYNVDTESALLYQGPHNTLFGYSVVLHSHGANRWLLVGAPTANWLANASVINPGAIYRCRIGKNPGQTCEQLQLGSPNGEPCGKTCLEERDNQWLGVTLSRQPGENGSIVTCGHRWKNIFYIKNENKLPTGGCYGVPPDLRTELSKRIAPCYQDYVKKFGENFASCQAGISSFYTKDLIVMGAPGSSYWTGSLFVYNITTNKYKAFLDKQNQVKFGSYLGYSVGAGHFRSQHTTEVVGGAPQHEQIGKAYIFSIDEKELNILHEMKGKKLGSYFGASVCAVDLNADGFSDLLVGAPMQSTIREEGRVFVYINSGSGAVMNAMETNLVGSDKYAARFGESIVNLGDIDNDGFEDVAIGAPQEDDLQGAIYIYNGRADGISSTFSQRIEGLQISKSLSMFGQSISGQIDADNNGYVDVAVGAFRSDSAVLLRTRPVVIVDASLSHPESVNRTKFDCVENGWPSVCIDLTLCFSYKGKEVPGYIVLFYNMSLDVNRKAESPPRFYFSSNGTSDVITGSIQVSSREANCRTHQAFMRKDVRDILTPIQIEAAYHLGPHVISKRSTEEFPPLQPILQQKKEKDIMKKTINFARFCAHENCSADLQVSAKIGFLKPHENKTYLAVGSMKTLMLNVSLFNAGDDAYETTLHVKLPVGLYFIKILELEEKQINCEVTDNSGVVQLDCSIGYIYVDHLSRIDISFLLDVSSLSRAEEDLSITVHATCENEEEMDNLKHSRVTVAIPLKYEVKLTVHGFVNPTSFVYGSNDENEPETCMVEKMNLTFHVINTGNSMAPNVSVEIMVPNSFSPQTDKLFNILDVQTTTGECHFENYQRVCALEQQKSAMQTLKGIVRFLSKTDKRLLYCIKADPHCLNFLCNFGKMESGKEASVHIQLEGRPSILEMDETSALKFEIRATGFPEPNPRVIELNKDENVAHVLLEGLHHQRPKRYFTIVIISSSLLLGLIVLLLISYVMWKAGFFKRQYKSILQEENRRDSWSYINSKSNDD
Chain of Beta-adrenergic receptor kinase 1 (Homo sapiens) (P25098 whole entry, looked up): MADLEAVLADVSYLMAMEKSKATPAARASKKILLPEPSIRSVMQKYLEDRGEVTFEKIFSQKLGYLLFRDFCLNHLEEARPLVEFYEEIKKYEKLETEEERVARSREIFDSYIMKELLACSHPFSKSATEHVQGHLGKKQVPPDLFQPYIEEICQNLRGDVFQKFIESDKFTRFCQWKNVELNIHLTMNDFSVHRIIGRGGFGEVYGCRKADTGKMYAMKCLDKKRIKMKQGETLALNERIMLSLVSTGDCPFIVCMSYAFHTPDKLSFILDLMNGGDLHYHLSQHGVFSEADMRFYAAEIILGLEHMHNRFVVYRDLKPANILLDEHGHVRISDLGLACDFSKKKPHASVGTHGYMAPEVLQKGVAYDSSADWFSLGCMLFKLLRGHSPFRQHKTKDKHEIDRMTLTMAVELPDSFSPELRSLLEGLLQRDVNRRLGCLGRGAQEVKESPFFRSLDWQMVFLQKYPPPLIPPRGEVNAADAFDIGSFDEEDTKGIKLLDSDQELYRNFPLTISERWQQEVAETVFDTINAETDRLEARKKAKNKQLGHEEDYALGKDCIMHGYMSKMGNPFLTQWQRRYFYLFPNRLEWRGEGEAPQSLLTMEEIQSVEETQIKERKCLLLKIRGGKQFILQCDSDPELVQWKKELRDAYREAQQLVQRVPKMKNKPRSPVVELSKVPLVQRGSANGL

In the case of `COc1cc(CNc2ccc(C)c(C)c2)cc(OC)c1OC`, the percent of DMSO control GFP in assay [1] is 99% (inactive). Also, the results for the GFP response vs DMSO in assay [2] and in [4] were 108% (inactive) and 113% (inactive), respectively. In assay [3], the percent response of DMSO control was 107% (inactive). Further, the GFP response, % of DMSO in assay [5] is 111% (inactive). In assay [6], the double positive events was found to be 60.3%. The vesicle binding response in assay [6] is 256% (inactive). In addition, the inhibition in [7] is 6.55% (inactive); in [11] it was 16.2% (inactive); in assay [15], -8% (inactive). Also, the superoxide response (% of plate) in assay [8] was 90.2% (inactive). For the same compound, the aptamer binding inhibition in assay [9] was 0% (inactive). The figures for the response in assay [10] and in assay [12] were -29.1% (inactive) and -0.73% (inactive), respectively. Further, in [13], the binding (% of control) was 101% (inactive). The efflux inhibition (fraction of control) in [14] is 0 (inactive). In assay [16], the differentiation response is -16.8% (inactive).
As for `CC1Cc2ccccc2N1NC(=O)c1ccc(Cl)c(S(N)(=O)=O)c1` (stereo not given), the percent of DMSO control GFP in assay [1] was 105% (inactive). Moreover, the results for the GFP response vs DMSO in assay [2] and in [4] were 103% (inactive) and 106% (inactive), respectively. In assay [3], the percent response of DMSO control was 105% (inactive). The GFP response, % of DMSO in assay [5] is 114% (inactive). In assay [6], the double positive events amounted to 41.4%. For the same compound, the vesicle binding response in assay [6] is 19.9% (active). In addition, the inhibition in assay [7] is 3.14% (inactive); in [11], 7.39% (inactive); in assay [15], 7% (inactive). The superoxide response (% of plate) in assay [8] was 99.9% (inactive). The aptamer binding inhibition in assay [9] is 1% (inactive). The response was -28.6% (inactive) in assay [10] and 2.79% (inactive) in [12]. The binding (% of control) in assay [13] is 99.5% (inactive). Besides, the efflux inhibition (fraction of control) in assay [14] is 0.04 (inactive). Moreover, the differentiation response in [16] is 11.8% (inactive).
Turning to `CCCCCCCCCC(=O)OCC(O)CO` (stereo not given), in assay [1], the percent of DMSO control GFP is 105% (inactive). Also, the GFP response vs DMSO in assay [2] was 105% (inactive); in assay [4], 103% (inactive). Also, the percent response of DMSO control in [3] was 102% (inactive). Further, in assay [5], the GFP response, % of DMSO was 93.4% (inactive). The double positive events in assay [6] is 65.4%. Also, the vesicle binding response in [6] was 163% (inactive). In addition, the inhibition in assay [7] is -10.8% (inactive); in [11] it was 59.4% (active); in assay [15], 5% (inactive). Moreover, in assay [8], the superoxide response (% of plate) was 116% (inactive). For the same compound, in [9], the aptamer binding inhibition was 4% (inactive). Moreover, the response in assay [10] was -2% (inactive); in assay [12] it was -4.17% (inactive). For the same compound, in assay [13], the binding (% of control) was 96.3% (inactive). The efflux inhibition (fraction of control) in assay [14] was 0.18 (inactive). In assay [16], the differentiation response is 9.04% (inactive).
For the compound `CCOC(=O)c1ccc(NC(=S)NCCc2ccccc2F)cc1`, the percent of DMSO control GFP in assay [1] is 100% (inactive). Moreover, the GFP response vs DMSO was 107% (inactive) in assay [2] and 111% (inactive) in assay [4]. In addition, the percent response of DMSO control in assay [3] is 101% (inactive). In assay [5], the GFP response, % of DMSO is 93.7% (inactive). In addition, the double positive events in assay [6] came to 68.7%. Further, the vesicle binding response in assay [6] was 1410% (inactive). Moreover, the inhibition was -21.2% (inactive) in assay [7], 18.6% (inactive) in [11] and -3% (inactive) in assay [15]. Also, the superoxide response (% of plate) in [8] was 98.7% (inactive). Besides, the aptamer binding inhibition in assay [9] was 3% (inactive). Further, the values for the response in assay [10] and in assay [12] were 2.84% (inactive) and 1.24% (inactive), respectively. In addition, in [13], the binding (% of control) is 104% (inactive). The efflux inhibition (fraction of control) in [14] was 0.58 (active). In addition, the differentiation response in assay [16] is 9.04% (inactive).
Take `CCN(CCCCOC(=O)c1ccc(OC)c(OC)c1)C(C)Cc1ccc(OC)cc1` (stereo not given): the percent of DMSO control GFP in [1] is 102% (inactive). The GFP response vs DMSO in assay [2] was 99.6% (inactive); in assay [4], 104% (inactive). Besides, the percent response of DMSO control in [3] is 102% (inactive). Moreover, the GFP response, % of DMSO in [5] is 117% (inactive). In assay [6], this compound yielded a double positive events of 62.7%. The vesicle binding response in assay [6] is 194% (inactive). The inhibition in [7] is 22.7% (inactive); in assay [11] it was 3.32% (inactive); in [15], 6% (inactive). For the same compound, the superoxide response (% of plate) in assay [8] is 103% (inactive). The aptamer binding inhibition in [9] was 4% (inactive). The values for the response in [10] and in assay [12] were -26.8% (inactive) and 0.12% (inactive), respectively. For the same compound, the binding (% of control) in assay [13] is 103% (inactive). The efflux inhibition (fraction of control) in assay [14] is -0.09 (inactive). For the same compound, the differentiation response in assay [16] is -5.97% (inactive).
